ALOX12 inh: ALOX12 (human) lipoxygenase inhibition. Potency, µM (titrated, usually from 108 µM), hits mostly inhibitors. purified 12hLO, xylenol orange hydroperoxide absorbance. actives 1.1% (n = 580,000). P18054
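Hydroperoxide product was detected by ferrous iron/xylenol orange as the 573 to 405 nm absorbance ratio. Arachidonic acid at 40 uM (final) was turned over for 30 min at room temperature by 150 nM human 12hLO, pH 7.0 Hepes buffer, after 15 min compound preincubation.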
PINK1 modulator: modulators of PINK1 expression; PINK1 immunofluorescence, high-content cytometry, 24 h; Potency, µM (highest dose often 76.6 µM), usual class: activators; AID 624263; actives 0.2% (n = 410,000); active = well fitted activation curve with a large enough effect; inconclusive = small, poorly fitted or top-dose-only effect; cell line not stated here; also: nearly all actives have a fitted effect of over 65% in size
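Compound titrations (5 concentrations, 24 h) on a stable cell line; DMSO and CCCP controls. Endpoint: fixed-cell PINK1 immunofluorescence with mitochondrial, cell and nuclear markers, scanned by microplate cytometer.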
p53 reactivator: mutant p53 re-activation in reporter cells; AID 504706; H1299 p53-A138V BP100-luciferase reporter, luminescence, 24 h; Potency, µM (titrated, usually from 92.2 µM), hits mostly activators; actives 0.063% (n = 320,000); also: nearly all actives have a fitted effect of over 45% in size
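p53-null H1299 cells stably carrying temperature-sensitive p53-A138V and a BP100-luciferase reporter were pinned with compounds (4-point, 1:5 series) and held 24 hrs at 37 deg C. Luminescence was read 10 min after detection reagent.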
ASM inhibitor: inhibitors of human secretory acid sphingomyelinase; P17405; placental ASM, HMU-PC fluorogenic substrate, 60 min; Potency, µM (titrated, usually from 57.5 µM), usual class: inhibitors; actives 0.006% (n = 340,000); AID 504937
Target sequence (P17405 47-631 limits assumed): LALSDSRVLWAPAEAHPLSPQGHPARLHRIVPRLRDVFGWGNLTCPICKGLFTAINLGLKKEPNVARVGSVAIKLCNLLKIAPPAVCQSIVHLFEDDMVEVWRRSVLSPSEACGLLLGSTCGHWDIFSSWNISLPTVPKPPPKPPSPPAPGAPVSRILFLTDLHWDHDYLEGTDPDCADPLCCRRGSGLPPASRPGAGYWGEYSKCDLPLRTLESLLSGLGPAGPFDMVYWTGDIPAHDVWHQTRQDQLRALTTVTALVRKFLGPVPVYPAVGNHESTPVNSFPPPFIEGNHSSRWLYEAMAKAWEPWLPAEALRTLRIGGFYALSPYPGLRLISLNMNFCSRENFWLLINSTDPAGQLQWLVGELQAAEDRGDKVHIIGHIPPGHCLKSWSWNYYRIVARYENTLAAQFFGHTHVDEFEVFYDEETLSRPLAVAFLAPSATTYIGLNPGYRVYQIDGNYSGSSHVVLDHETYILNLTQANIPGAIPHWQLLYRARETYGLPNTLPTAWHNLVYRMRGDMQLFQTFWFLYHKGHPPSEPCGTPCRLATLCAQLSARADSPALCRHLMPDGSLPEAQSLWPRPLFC
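Human placenta-derived ASM preincubated with compound 10 min at room temperature, then reacted with 9 uM (final) fluorogenic HMU-PC substrate for 60 min at 37 C. Stop solution raises pH to 10; fluorescence read at Ex 386/Em 447 nm.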
CCT chaperon mod: changes cytosolic chaperonin activity; purified chaperonin ATPase assay, HTRF ADP detection, 30 min; activity change, % (test concentration not listed), hits read low; actives 0.3% (n = 360,000); AID 651819; in the data active = activity change below about -30%
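Enzyme 40 or 20 nM (batch-dependent) in Tris pH 7.4/KCl/MgCl2/DTT; cpd 76 uM single point; ATP 10 uM; 30 min 37 °C; Transcreener ADP HTRF detection, 30 min RT; ratio 665/615.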
MmCpn inh: blocks the Methanococcus maripaludis chaperonin Mm-Cpn | purified Mm-Cpn ATPase, ADP Transcreener TR-FRET | Potency, µM (doses to about 76.9 µM), hits mostly inhibitors | actives 0.031% (n = 330,000); also: nearly all actives have a fitted effect of over 80% in size
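Measured: ADP formation by purified Mm-CPN. Conditions: 25 nM protein, 10 uM ATP, Tris pH 7.4 with Mg2+, K+ and DTT, 37°C for 30 min. Detection: Transcreener HTRF after 30 min at room temperature.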
A number is an active result; . = inactive; ? = inconclusive; / = no result shown. Rows were chosen to be rich in hits. Some 1.4% of all compounds tested hit in one or more screens of this group. Unless noted, calls follow the shape of the dose curve; as a rule, active = well fitted curve in the direction sought with a large enough effect; inconclusive = small, poorly fitted or top-dose-only effect, or another doubt; inactive = no such curve, though single readings can be large; an effect the other way counts as inactive or inconclusive.

SMILES | ALOX12 inh | PINK1 modulator | p53 reactivator | ASM inhibitor | CCT chaperon mod | MmCpn inh
CN1C(=O)Cc2cc(C(=O)CSc3nnc(C4CC4)n3C3CC3)ccc21 | . | / | / | / | / | /
C/C(=N\N=C(N)N)C1=CC(C)(C)CCC1 | . | / | / | / | / | /
COc1cccc(CN2CCN(Cc3[nH]c4ccccc4c3C)CC2CCO)c1 (centres undefined) | . | . | . | . | . | .
N#CC(Cc1cccnc1)C(=O)Nc1cccc(Cl)c1 (centres undefined) | . | / | / | / | / | /
CCN(CC)S(=O)(=O)c1ccc(C)c(NC(=S)Nc2ccccc2C(C)(C)C)c1 | . | / | / | / | / | /
O=c1cc(-c2ccc([N+](=O)[O-])cc2)nc2cc(-c3ccc(F)cc3)[nH]n12 | 20µM | . | . | . | . | .
O=C(O)c1ccc(Cl)cc1Nc1nc2cc(Cl)ccc2o1 | 8.9µM | . | . | . | . | .
COc1ccc(-c2ccc3c(c2)S(=O)(=O)c2cccc(C(=O)N4CCN(c5ccccn5)CC4)c2C3=O)cc1OC | . | . | / | / | -32 | /
O=[N+]([O-])c1ccccc1N/N=C\c1ccccc1Cl | . | . | . | . | . | .
CN1CCN(c2ccc3c(c2)C2CC3CCN2C(=O)OCc2ccccc2)CC1 (centres undefined) | ? | . | / | . | . | /
O=C(CSc1n[nH]c(-c2ccccc2)n1)c1cc(F)ccc1F | . | / | / | / | / | /
CC(Oc1ccc(Cl)cc1)C(=O)Nc1ccc(N2CCN(C)CC2)nc1 (centres undefined) | . | / | / | / | / | /
CCN(C(=O)COC(=O)/C(=C/c1ccccc1)n1nnnc1C)C1CCCCC1 | . | . | . | . | -88 | .
O=C(O)C/C(=C/c1cccc(Br)c1)c1nc2ccccc2s1 | 28µM | / | / | / | / | /
CC(C)Oc1cccc(-c2cccc(COc3ccc4c(cnn4CC[S+](C)(=O)[O-])c3)c2)c1 | . | / | / | / | / | /
Cc1nn(C)cc1/C=C/C(=O)c1cccs1 | . | . | 20µM | . | . | .
O=C(O)C/C(=C/c1ccc(Br)cc1)c1nc2ccccc2s1 | 32µM | / | / | / | / | /
CCn1c(CNC(C)c2ccc(F)cc2)nc2cc(S(=O)(=O)N3CCCCC3)ccc21 (centres undefined) | . | / | / | / | / | /
CC(CCc1ccco1)NC(=O)c1ccc(S(C)(=O)=O)cc1 (centres undefined) | . | / | / | / | / | /
Cc1cccc(OCC2(CNC3CCOCC3)C[C@@H](O)[C@@H](O)C2)n1 (some centres undefined) | 25µM | / | / | / | / | /
CCC1Oc2ccc(NC(=O)c3ccc([N+](=O)[O-])cc3)cc2CN(C(C)CC)C1=O (centres undefined) | . | / | / | / | / | /
CCC(=O)NCCc1sc(-c2ccc(F)cc2)nc1C | . | / | / | / | / | /
CCOC(=O)C1(C)/C(=N/Nc2cccc(Cl)c2)C(=O)C(=O)N1c1ccccc1 (centres undefined) | 22.4µM | . | . | . | . | .
O=C(c1c(O)cc(O)cc1O)C1c2c(cc(O)c3c2O[C@H](c2ccc(O)cc2)[C@@H](O)C3)OC1c1ccc(O)cc1 (some centres undefined) | 25µM | . | . | . | . | .
Cc1ccc(S(=O)(=O)Nc2ccccc2NS(=O)(=O)c2ccc(C)cc2)cc1 | 7.9µM | . | / | / | . | /
SMILES | ALOX12 inh | PINK1 modulator | p53 reactivator | ASM inhibitor | CCT chaperon mod | MmCpn inh
O=c1cc(-c2ccncc2)oc2c(-c3ccccc3F)nccc12 | . | / | / | / | / | /
CC1Oc2ccc(NS(=O)(=O)c3cccc(Cl)c3)cc2CN(Cc2ccccc2Cl)C1=O (centres undefined) | . | / | / | / | / | /
CCOc1cccc(C(c2c[nH]c3ccccc23)c2c[nH]c3ccccc23)c1O | 4µM | / | / | / | / | /
COc1ccc(C(=O)/C(=C/c2ccccn2)c2nc3ccccc3o2)cc1OC | . | / | / | / | / | /
CCCCCNC(=O)c1cc(-c2ccc(Cl)cc2)nc2ccccc12 | . | / | / | / | / | /
O=C(CN1CCN(Cc2ccccc2)CC1)N/N=C/c1cccnc1 | ? | . | . | . | -36 | .
Cc1cccc(C)c1NC(=O)CN(C)C(=O)COc1ccc2oc3c(c2c1)CCCC3 | . | / | / | / | / | /
COc1cc(C(=O)NC2CCCc3c2[nH]c2ccccc32)cc(OC)c1OC (centres undefined) | 35µM | / | / | / | / | /
CC1=C[C@@H](CNC(=O)c2ccncc2)[C@H](C(C)C)C[C@H]1CC(=O)N1CCN(C)CC1 | . | / | / | / | / | /
O=C(Cn1cc2c(n1)CCCC2)NCCCN1CCN(c2ccccc2F)CC1 | . | . | . | . | -46 | .
O=C(C[C@@H]1CCNC[C@@H]1Cc1cc(-c2ccc(F)cc2)on1)NCc1ccccc1 | . | / | / | / | / | /
CC(=O)NC(=S)Nc1ccc(NC(=S)NC(=O)c2cccs2)cc1 | ? | . | . | . | . | .
CCc1ccc(OCc2nnc(SCc3ccc(C(C)(C)C)cc3)n2CC(C)C)cc1 | . | / | / | / | / | /
CCOc1cccc(C2C(C(=O)c3ccc(C)o3)=C(O)C(=O)N2c2nccs2)c1 (centres undefined) | 0.63µM | . | . | . | . | .
CC(=O)c1ccc(NC(=O)CCCN2C(=O)/C(=C/C(C)=C/c3ccccc3)SC2=S)cc1 | . | 22µM | ? | . | . | .
CCC(=O)Nc1nc(C)c(-c2csc(Nc3cccc(O)c3)n2)s1 | ? | . | 28µM | . | . | .
Cc1cc(N/N=C/c2cccc(Cl)c2)nc(-n2nc(C)cc2C)n1 | . | . | . | . | . | .
Cc1noc(C)c1CNC(=O)c1cc2c(s1)CCN(C(=O)c1ccc(Cl)cc1)C2 | . | / | / | / | / | /
O=S(=O)(NCC1CN(Cc2ccccc2)CCO1)c1ccccc1 (centres undefined) | . | / | / | / | / | /
CC1(Br)C(Sc2ccccc2[N+](=O)[O-])=Nc2ccccc21 (centres undefined) | 7.9µM | . | / | / | . | /
O=C(Nc1ccc(N2CCCCC2)cc1)c1ccccc1 | . | / | . | . | -66 | .
CCCOc1ccc(C[N+](C)(C)C)cc1C[N+](C)(C)C | 63µM | / | / | / | / | /
Cc1ccc(S(=O)(=O)Nn2c(O)c(C=C3N=c4ccccc4=N3)sc2=S)cc1 | 35µM | . | . | . | . | .
CC(C)c1noc(C(C)Nc2ccc(N3CCCC3=O)c(Cl)c2)n1 (centres undefined) | . | / | / | / | / | /
CCN1CCN(c2ccc(S(=O)(=O)N3CCCCC3)cc2NC(=O)Cc2ccccc2F)CC1 | . | . | . | / | . | .
SMILES | ALOX12 inh | PINK1 modulator | p53 reactivator | ASM inhibitor | CCT chaperon mod | MmCpn inh
Cc1nc(C#N)c(N/N=C/c2cccc(Cl)c2)o1 | 40µM | ? | ? | . | . | .
O=C(c1nc(-c2cccnc2)no1)N1CCN(c2ccc(F)cc2)CC1 | . | / | / | / | / | /
COc1cccc(Nc2ncc3nc(-c4ccc(F)cc4)c(=O)n(CCC#N)c3n2)c1 | . | ? | / | / | / | /
COc1ccccc1CC(=O)N1CCCc2ncc(C(=O)Nc3cccc(C(F)(F)F)c3)cc21 | . | / | / | / | / | /
N#Cc1ccc(C(=O)N2CCN(c3oc(C4CC4)nc3C#N)CC2)cc1 | . | / | / | / | / | /
O=C(Cc1ccc(Cl)cc1)N/N=C/c1ccc(O)c(O)c1 | 14µM | . | / | / | . | /
C=CCOc1cccc(NC(=O)c2ccco2)c1 | . | / | / | / | / | /
O=C(OCc1ccccc1)N1CCC2CC1c1cc(N3CCN(C(=S)NCCc4ccccc4)CC3)ccc12 (centres undefined) | 20µM | . | / | / | . | /
COC(=O)C1CCN(C(=O)COC(=O)c2cc3ccccc3[nH]2)CC1 | . | / | / | / | / | /
Cc1cc2cc(CNC(=S)Nc3ccc(OC(F)(F)F)cc3)ccc2[nH]1 | 32µM | . | . | . | . | .
O=C(CC1C=CCC1)N(Cc1ccco1)C1CC1 (centres undefined) | . | / | / | / | / | /
O=C(NC1(c2ccccc2)CCC1)c1cc(=O)[nH]c2ccccc12 | 11µM | / | / | / | / | /

High-throughput results as filed in PubChem.
